Shown are actives, neighbours in structure and some others; about 6.4% of the full set was active somewhere.
RORgamma inh: inhibitors of mouse ROR gamma transcriptional activity; 310,000 compounds, 5.4% hits; Drosophila S2 Gal4-RORgamma UAS-luciferase reporter, 20 h; Potency, µM (highest dose often 53.6 µM), for the others: at the top dose activity change, negative = inhibition, hits mostly inhibitors; note: nearly all actives have a fitted effect of over 60% in size
Target sequence (P51450 whole entry, looked up, the tested form may be a part): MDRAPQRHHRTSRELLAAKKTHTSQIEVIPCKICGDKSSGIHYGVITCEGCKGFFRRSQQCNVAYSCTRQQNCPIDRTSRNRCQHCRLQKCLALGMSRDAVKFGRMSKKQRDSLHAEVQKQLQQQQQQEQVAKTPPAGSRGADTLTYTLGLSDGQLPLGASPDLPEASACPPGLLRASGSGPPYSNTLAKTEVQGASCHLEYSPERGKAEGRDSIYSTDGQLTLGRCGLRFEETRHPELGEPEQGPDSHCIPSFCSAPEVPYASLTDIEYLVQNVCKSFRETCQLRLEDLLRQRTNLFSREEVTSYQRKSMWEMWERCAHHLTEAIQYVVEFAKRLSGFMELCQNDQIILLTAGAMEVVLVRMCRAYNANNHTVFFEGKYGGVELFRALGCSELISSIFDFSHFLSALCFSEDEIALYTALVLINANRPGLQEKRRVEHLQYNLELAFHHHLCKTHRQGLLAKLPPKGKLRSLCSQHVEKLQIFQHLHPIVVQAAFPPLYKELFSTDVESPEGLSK
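Luciferase reporter read in Schneider cells carrying Gal4-RORγ (mouse) and UAS-Photinus luciferase; cells given compound 1 h before 700 uM copper sulfate induction, then incubated 20 h at ambient temperature.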
Luc counter: blocks Kinase-Glo luciferase, a counter-screen artifact | Kinase-Glo luciferase, ATP luminescence, 8 min | 200,000 compounds, 0.28% hits | Potency, µM (titrated, usually from 38.3 µM), without a hit: at the highest dose activity change, negative = inhibition, actives largely listed as inhibitors | AID 1379 | Q27757; note: nearly all actives have a fitted effect of over 60% in size
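Compound is pinned into ATP-containing buffer (10 uM ATP, imidazole pH 7.2, 7 mM MgCl2). Kinase-Glo luciferase reagent is then added. Light output is recorded following an 8-min room-temperature incubation.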
VP16 counter: counter-screen for ROR gamma inhibitors: Gal4-VP16 reporter; Potency, µM (series often up to 53.6 µM), for the others: at the top dose activity, negative = inhibition, most hits filed as inhibitors; Drosophila S2 Gal4-VP16 UAS-luciferase, luminescence, 20 h; 310,000 compounds, 3.5% hits;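 note: Gal4-VP16 expression switched on by copper sulfate through the metallothionein promoter; nearly all actives have a fitted effect of over 50% in size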
An asterisk follows results filed as active; ? = inconclusive; · = no result shown; [ ] = dose if it differs, or a comment. Calls come from the whole dose curve; as a rule, active = well fitted curve in the direction sought with a large enough effect; inconclusive = small, poorly fitted or top-dose-only effect, or another doubt; inactive = no such curve, though single readings can be large; an effect the other way counts as inactive or inconclusive. % is set by controls: 0 for no effect and ±100 for the full control effect; potency is the fitted concentration of half-maximal effect.

SMILES | RORgamma inh | Luc counter | VP16 counter
CCc1nnc(NC(=O)c2nc(Cl)ccc2Cl)s1 | ? | · | 13%
O=C(CCN1C(=O)C2C3C=CC(C4CC34)C2C1=O)Oc1cccc2cccnc12 (stereo unspecified) | 2µM* | -5% | 7.9µM*
CC(C)(C)OC(=O)N1CCCC1C(=O)NC1COC2CC(n3cc(F)c(=O)[nH]c3=O)OC12 (stereo unspecified) | -2% | · | -6%
C=CCNC(=S)N1CCN(c2ncc(C(F)(F)F)cc2Cl)CC1 | -38% | · | 9%
Cc1cccc(N2CCN(C(=O)CCCSc3nc4ccccc4[nH]3)CC2)c1C | ? | -7% | 22µM*
O=C(/C=C/c1ccc(OC(F)F)cc1)OCC(=O)N1CCN(C(=O)c2ccco2)CC1 | -6%[10 µM] | 2% | 4%
O=C(N/N=C/c1cccs1)c1n[nH]c2c1CCCC2 | 5µM* | · | 7.9µM*
C=CCNc1nc2ccccc2nc1NS(=O)(=O)c1ccc(Br)cc1 | ? | · | -6%
O=C(CSc1nc2nc(-c3cccs3)cc(C(F)(F)F)c2c(=O)[nH]1)C(F)(F)F | -5% | · | 6%
O=C(Nc1nccs1)c1ccc(Cl)c([N+](=O)[O-])c1 | 6.3µM* | · | 4.5µM*
CC1CCCC(C)N1C(=O)CSc1ncccn1 (stereo unspecified) | -22% | · | 2%
C=CCNC(=S)N(C1CCCCC1)C1CCCCC1 | 10µM* | 0% | 2%
O=C1C2C3C=CC(C3)C2C(=O)N1c1cccc2ccccc12 (stereo unspecified) | -10% | · | -6%
COC(=O)Cc1ccc(NC(=S)NCc2ccccc2OC)cc1 | 8.9µM* | -3% | 25µM*
CC1C(=O)C(C)C(c2ccccc2F)NC1c1ccccc1F (stereo unspecified) | -23% | · | 2%
CCCc1cc(=O)oc2c(C)c(OCC(=O)Nc3cccnc3)ccc12 | 15% | · | -5%
CCOc1ccccc1N1CC(C(=O)Nc2cc(Cl)ccc2C)CC1=O (stereo unspecified) | 11% | · | 12%
Cc1ccnc(N2C(=O)c3ccccc3C2O)c1 (stereo unspecified) | ? | 11µM* | ?
O=[N+]([O-])c1c(Nc2ccc(O)cc2)cc(Cl)c2nonc12 | 5.6µM* | · | 4.5µM*
Brc1ccc(-c2csc(N3CCOCC3)n2)cc1 | -1% | -2% | 24%[10 µM]
COc1cccc(C=Nc2ccccc2C(=O)Nc2nccs2)c1OC | -15% | 5% | 8%
Nc1c(C(=O)N2CCOCC2)sc2nc3c(cc12)CCCC3 | 10µM* | · | ?
S=C(NCCC(c1ccccc1)c1ccccc1)Nc1ccccc1Cl | 13µM* | -3% | ?
CCC(C)c1ccc(NC(=S)NCc2ccccc2OC)cc1 (stereo unspecified) | 2.2µM* | 2% | 8.9µM*
Cc1nnc(NC(=O)CCS(=O)(=O)c2ccccc2)s1 | -36% | · | 29%
SMILES | RORgamma inh | Luc counter | VP16 counter
CCNC(=S)N/N=C/c1cccc(C)c1 | 0.89µM* | -1% | 0.89µM*
CC1CCCCN1C(=S)NC(=O)c1cccs1 (stereo unspecified) | 0.71µM* | · | 2.8µM*
COc1ccc(-c2sc(Nc3ccc(F)c(F)c3F)nc2CCC(=O)NN)cc1 | ? | · | 36%
O=[N+]([O-])c1ccc(/C=N/n2c(COc3ccccc3)n[nH]c2=S)cc1 | 7.1µM* | -1% | -26%
COc1cc(C=O)ccc1OS(=O)(=O)c1ccc(NC(C)=O)cc1 | -43% | 1% | 25µM*
Cc1ccnc(SCC(=O)Nc2sc3c(c2C#N)CCCC3)n1 | ? | -3% | 7.1µM*
Cc1cc(C)cc(NC(=O)c2cccnc2)c1 | -6% | · | -6%
O=C(Nc1ccc(Cl)cn1)c1cccc2c(Br)cccc12 | -6% | · | 24%
O=C(Nc1ccccc1)Nc1cccc(C(F)(F)F)c1 | ? | 1% | -6%
N=Nc1c(O)n(CC(=O)Nc2ccccc2)c2ccccc12 | ? | · | -20%
Cc1cccc(-n2ncc3c2CCCC3NC(=O)CN2CCCC2=O)c1C (stereo unspecified) | ? | · | -5%
CCOc1ccccc1NC(=S)Nc1ncccc1C | 7.1µM* | · | 7.1µM*
O=C(O)c1cc(S(=O)(=O)Nc2cccc(Cl)c2)ccc1O | · | 0% | ·
Cc1cccc(NC(=O)c2cnc3sccn3c2=O)c1C | 45% | -2% | -10%
CC(C)OCCCN1CN(S(=O)(=O)c2cccs2)c2nc3ccccc3nc21 | ? | · | -6%
CC1=NN(C(=O)Cc2ccccc2)C(O)(c2cccnc2)C1 (stereo unspecified) | 6.3µM* | 0% | 7.9µM*
COc1ccc(N2CSC3=C(C#N)C(c4cc(OC)ccc4OC)CC(=O)N3C2)c(OC)c1 (stereo unspecified) | ? | 0% | ?
CCOc1ccc(CNS(=O)(=O)c2cccs2)cc1OCC | 30% | · | -3%
Cc1occc1-c1nnc(SCC(=O)c2ccc(F)cc2)n1Cc1ccco1 | 16% | 3% | 20%
O=C(Nc1nccs1)c1cnccn1 | ? | 2% | -9%
NNC(=O)c1sc2cc(C(F)(F)F)cnc2c1-c1cccs1 | 10µM* | · | ?
O=C(NC(=S)N1CCN(c2ccc(Cl)cc2[N+](=O)[O-])CC1)c1cccs1 | 0.28µM* | 6% | ·
C/C(=N\NC(=S)NCc1ccccc1)c1ccc(C#N)cc1 | 2.8µM* | -1% | 7.1µM*
N=c1oc2ccccc2cc1C(=O)Nc1ccc(F)cc1 | -38% | · | -14%
COCCCn1c(=S)[nH]c2c(sc3ccccc32)c1=O | 1.3µM* | 3% | ?
SMILES | RORgamma inh | Luc counter | VP16 counter
CCOc1ccccc1C(=O)Nc1nnc(Cc2ccc(OC)c(OC)c2)s1 | 44% | · | 7%
COc1ccc(NC(=O)N2CC[C@@]3(CCCN(C(C)=O)C3)C2)cc1 | 3% | -5% | 2%
O=C(N/N=C1/C[C@@H](O)[C@@H](O)[C@@H]2[C@@H]3C(=O)N(C[C@@H]4CCCO4)C(=O)[C@H]3CC[C@H]12)OCc1ccccc1 | 3%[10 µM] | · | 5%[10 µM]
COc1ccc(-c2cc(C)no2)cc1S(=O)(=O)N(C)c1ccc(C)cc1 | 17% | · | -4%
CC(C)(O)C(=O)NNC(=S)NCc1ccco1 | 40% | 3% | 6%
O=c1c2cc(N3CCOCC3)ccc2[nH]c(=S)n1Cc1ccccc1Cl | ? | -5% | ?
Cc1ccc2nc(-c3cccnc3)oc2c1 | -10% | -7% | -7%
Nc1ccn([C@H]2O[C@@H](COP(=O)(O)O)[C@@H](O)[C@H]2O)c(=O)n1 | · | -6%[7.66 µM] | ·
Cc1cc2n(n1)SC(Nc1ccc(F)c(Cl)c1)N2 (stereo unspecified) | 0.63µM* | 4% | 1.1µM*
CN(C)S(=O)(=O)c1cccc(-c2nn(-c3ccccc3)cc2/C=C2\SC(=S)NC2=O)c1 | 13µM* | -2% | ?
O=C(Nc1nnc(C2=COCCO2)o1)c1ccc(S(=O)(=O)N2CCCC2)cc1 | 17% | 4% | -7%
Cc1cc(=O)oc2cc(NC(=O)C(CCCCN)NC(=O)C(CC3CCCCC3)NC(=O)OCC3c4ccccc4-c4ccccc43)ccc12 (stereo unspecified) | 6% | · | 16%
N#CC1=C(S)N(c2ccccc2)C(c2ccc(-c3cccc(Cl)c3)o2)NC1=O (stereo unspecified) | 13µM* | 6% | ?
